According to PubChem BioAssay AID588397 (National Center for Advancing Translational Sciences (NCATS), 2011):
In all, about 1,300 compounds went through this assay and about 1,000 (77%) were called active. Inconclusive results (about 7%) are left out. Calls come from the whole dose curve; as a rule, active = well fitted inhibition curve with a large enough effect; inconclusive = small, poorly fitted or top-dose-only effect; inactive = no such curve, though single readings can be large or run the other way. The set was probably picked from earlier hits. The list shows a part of the results.

Assay: qHTS of small molecules that selectively kill Giardia lamblia: Hit Validation.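 Note: viability measured as ATP content by luminescence so killing lowers signal; trophozoites exposed to compounds for 48 h anaerobically at 37 °C; nearly all actives have a fitted effect of over 65% in size.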
Details: Giardia lamblia trophozoite viability, dose-response; series mostly up to 38.3 µM
Method in brief: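 Luminescent ATP signal served as the viability read-out, measured 15-30 min after adding ATP detection reagent to trophozoites that had been incubated with compounds for 48 hrs at 37 deg C anaerobically at 100 cells/well.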
Potency is the fitted concentration of half-maximal effect.

| SMILES | Potency |
| --- | --- |
| Cc1c(Nc2nc3ccccc3n3cnnc23)cccc1[N+](=O)[O-] | 9180 nM (active) |
| O=C(Nc1ccc(Cc2ccncc2)cc1)c1ccc([N+](=O)[O-])o1 | 1160 nM (active) |
| O=C(Nc1cccc(NC(=O)c2ccccc2Cl)c1)c1ccc([N+](=O)[O-])o1 | 410 nM (active) |
| O=C(NCc1cccnc1)c1ccc([N+](=O)[O-])o1 | 1160 nM (active) |
| Cc1[nH]c2ccccc2c1C(=O)C(C)OC(=O)c1ccc([N+](=O)[O-])o1 (stereo not drawn) | 1830 nM (active) |
| Cc1nc([N+](=O)[O-])cn1-c1nc2ccccn2c1[N+](=O)[O-] | 1830 nM (active) |
| O=C1C[C@@H](c2ccc(O[C@@H]3O[C@H](CO)[C@@H](O)[C@H](O)[C@H]3O)cc2)Oc2cc(O)ccc21 | inactive |
| COc1ccccc1NC(=O)COc1cccnc1[N+](=O)[O-] | 6500 nM (active) |
| Cc1cc(C)nc(N/N=C/c2ccc([N+](=O)[O-])o2)n1 | 1300 nM (active) |
| O=C(O)CCCCCNS(=O)(=O)c1cccc2c1C(=O)c1ccccc1C2=O | 3650 nM (active) |
| COc1ccc2cc3cc(C(=O)Nc4ccccc4N4CCN(C)CC4)oc3nc2c1 | 2050 nM (active) |
| c1ccc(CCNc2ncnc3nc[nH]c23)cc1 | inactive |
| Cc1ccc(CN=c2c([N+](=O)[O-])nn(-c3cccc(Cl)c3)n2O)cc1 | 18300 nM (active) |
| O=[N+]([O-])c1ccc(/C=N/NC(=S)Nc2ccc(Cl)cc2Cl)s1 | 3650 nM (active) |
| [O-][n+]1c2ccccc2c2n1CCN=C2c1ccc(Cl)cc1 | 290 nM (active) |
| COc1ccc(C(=O)c2c3ccc(C(F)(F)F)cc3[n+]([O-])n2CCCN)cc1 | 1300 nM (active) |
| CN(C)c1ccc(/C=C/c2ccc3ccccc3[n+]2[O-])cc1 | 1030 nM (active) |
| c1ccc2nc3c(cc2c1)CCCC3 | 10300 nM (active) |
| Cc1ccc(C(=O)NC(=O)OCCn2c(C)cnc2[N+](=O)[O-])cc1 | 183 nM (active) |
| CC(NC(=O)c1ccc(N(C)C)c([N+](=O)[O-])c1)c1ccc(-n2ccnc2)cc1 (stereo not drawn) | 4600 nM (active) |
| O=C(N/N=C/c1ccc([N+](=O)[O-])o1)c1ccc2c(c1)OCO2 | 818 nM (active) |
| CCCC(=O)NC(=S)NNC(=O)c1ccc([N+](=O)[O-])cc1 | 410 nM (active) |

| SMILES | Potency |
| --- | --- |
| O=C(Cn1ccnc1[N+](=O)[O-])NCc1ccccc1 | 1300 nM (active) |
| CCn1cnc2c([N+](=O)[O-])c(NS(=O)(=O)c3ccc(C)cc3)ccc21 | 206 nM (active) |
| O=[N+]([O-])C(/C=C(/Cl)[N+](=O)[O-])=C(N1CCCCC1)N1CCCCC1 | 1160 nM (active) |
| O=C(c1ccc([N+](=O)[O-])o1)N1CCN(Cc2ccccc2)CC1 | 6500 nM (active) |
| N#C/C(=C\c1ccc(O)c([N+](=O)[O-])c1)C(=O)NCc1ccccc1 | 3260 nM (active) |
| O=C(/C=C/c1ccc(O)c([N+](=O)[O-])c1)c1ccc2ccccc2c1 | 2050 nM (active) |
| CCOc1cc([N+](=O)[O-])cc(/C=C2/NC(=O)N(Cc3ccccc3F)C2=O)c1O | 1630 nM (active) |
| Cc1cnc([N+](=O)[O-])n1CCOC(=O)c1cccc(F)c1 | 1160 nM (active) |
| Cc1ccnc(NC(=O)c2ccc([N+](=O)[O-])s2)c1 | 3650 nM (active) |
| CC1CCCCC1NC(=O)NC(=O)COC(=O)c1cncc(Br)c1 (stereo not drawn) | inactive |
| CC(=O)Nc1ccc(NS(=O)(=O)c2ccc(C)cc2)c([N+](=O)[O-])c1 | 516 nM (active) |
| CCc1ccc(S(=O)(=O)Nc2ccc(-c3ccc4nnc(C)n4n3)cc2)s1 | inactive |
| CN(C)CCCN=c1cc(-c2ccccc2)oc2ccc(Cl)cc12 | 579 nM (active) |
| Cc1cnc([N+](=O)[O-])n1CCOC(=O)NC(=O)c1cccc(F)c1 | 650 nM (active) |
| CCOP(=O)(OCC)c1cccc(P(=O)(c2ccccc2)c2ccccc2)c1O | inactive |
| CCOn1c(=O)c(-c2cccc([N+](=O)[O-])c2)[n+]([O-])c2ccccc21 | 1030 nM (active) |
| CC1CS(=O)(=O)CCN1N=Cc1ccc([N+](=O)[O-])o1 (stereo not drawn) | 365 nM (active) |
| Cc1ccc(C)c(Sc2ccc(NC(=O)CCl)cc2)c1 | 918 nM (active) |
| O=[N+]([O-])c1ccc2c3n([n+]([O-])c2c1)CCN=C3c1ccc(Cl)cc1 | 4100 nM (active) |
| CC1CCCN(C(=O)c2ccc([N+](=O)[O-])o2)C1 (stereo not drawn) | 5160 nM (active) |
| O=C(COc1ccc(Cl)cc1)Nc1ncc([N+](=O)[O-])s1 | 410 nM (active) |
